D2 PAM-1: human D2 receptor positive allosteric modulation | P14416 | DiscoveRx D2 beta-arrestin cells, luminescence, 90 min; 100% = 57 uM dopamine signal | potentiation, % (no concentration beside the values) | 360,000 tested, 0.23% active | AID 624464; in the data active = potentiation above about 50%; inconclusive = mostly about 30% to 49%
Target sequence (P14416 whole entry, looked up): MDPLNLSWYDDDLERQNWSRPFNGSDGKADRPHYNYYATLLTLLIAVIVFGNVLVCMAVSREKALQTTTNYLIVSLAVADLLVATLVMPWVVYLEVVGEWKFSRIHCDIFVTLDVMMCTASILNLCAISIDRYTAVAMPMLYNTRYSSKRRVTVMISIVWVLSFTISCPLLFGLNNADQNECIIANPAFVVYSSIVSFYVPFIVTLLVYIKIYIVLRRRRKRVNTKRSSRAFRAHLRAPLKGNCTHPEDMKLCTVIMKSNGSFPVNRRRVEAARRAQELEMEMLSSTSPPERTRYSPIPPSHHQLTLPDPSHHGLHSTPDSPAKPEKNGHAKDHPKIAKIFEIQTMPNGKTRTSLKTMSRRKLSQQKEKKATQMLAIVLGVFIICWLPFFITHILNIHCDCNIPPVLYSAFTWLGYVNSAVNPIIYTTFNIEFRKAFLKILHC
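PathHunter beta-arrestin assay in DiscoveRx D2 cells. Compounds were added with an EC20 of dopamine (50 nM final) for 90 min at 37 deg C. Luminescence was read 1 h after detection reagent, with 57 uM dopamine as the EC100 control.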
D2 ag-1: activates the human D2 dopamine receptor; activation, % at 2 µM; 340,000 tested, 0.53% active; HEK293 T-REx D2 cells, calcium flux agonist mode; P14416;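 active = activation over 3 SD above normal in the single-dose calcium agonist read, cut at about 30% in these data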
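Calcium-flux readout, 1 cycle/sec over 180 s following compound pin transfer, in inducible HEK293 Trex D2 cells (force-coupled); dopamine controls included. Positive calcium responses during this window marked compounds as potential agonists.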
D2 PAM-2: positively modulates the human D2 dopamine receptor allosterically. AID 485347. HEK293 T-REx D2, calcium flux, EC20 dopamine potentiation. potentiation, % at 10 µM. 340,000 tested, 0.34% active;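 active = potentiation over 3 SD above the plate norm, cut at about 30% in these data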
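Primary screen. Calcium kinetics in induced HEK293 T-REx D2 cells: compound pre-addition 180 s, EC20 dopamine, 180 s more.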
D2 antag: antagonizes the human D2 dopamine receptor; inhibition, % at 10 µM; 340,000 tested, 2% active; HEK293 TREx D2 cells, calcium flux, dopamine EC80; P14416; in the data active = inhibition above about 30%; inactive = below that, where a call was filed
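Tetracycline-induced HEK293 T-REx cells expressing D2 force-coupled to calcium signalling were dye-loaded, exposed to compound for 180 s, then challenged with an EC80 of dopamine; calcium flux was followed kinetically for a further 180 s.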
D2 ag-2: agonists of human D2 dopamine receptor (beta-arrestin) | P14416 | DiscoveRx PathHunter D2 beta-arrestin, luminescence, 90 min; 100% = 57 uM dopamine signal | activation, % (concentration not given with the values) | 360,000 tested, 0.084% active; in the data active = activation above about 40%; inconclusive = between about 15% and that limit
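DiscoveRx PathHunter D2 beta-arrestin cells (2,100/well) attached overnight, then compound-stimulated 90 min at 37 C in HBSS/10 mM HEPES/0.1% Tween-20 buffer; beta-galactosidase complementation read by luminescence after 1 h at ambient temperature. Dopamine 57 uM final (EC100) as control.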
Of the large screens only hits and unclear results are named; the others gave an inactive call. Most compounds without a hit are left out; they make up all but 2.4% or so of the library.

CC1C(=O)N(Cc2ccc([N+](=O)[O-])cc2)c2ccccc2N1C(=O)c1c(F)cccc1F (stereo not given)	none
Cc1n[nH]c(C)c1Sc1ccccc1N	none
Cn1c2ccccc2c(=O)c2c(=O)n(-c3ccccc3)c(C3CCCCC3)nc21	none
CCOc1ccccc1CN1CCN(C/C=C/c2ccc(OC)cc2)CC1CCO (stereo not given)	D2 antag 34
CCc1ccccc1NS(=O)(=O)c1ccc2c(c1)CC(=O)N2	none (no result: D2 PAM-1, D2 antag, D2 ag-2)
O=C(Nc1cccc(Cl)c1)c1ccc2nc(Cc3ccccc3)oc2c1	none (no result: D2 PAM-1, D2 antag, D2 ag-2)
CCOC(=O)c1oc2ccc(S(=O)(=O)n3nc(-c4ccc(C)cc4)cc3N)cc2c1C	D2 antag 35
CCS(=O)(=O)N1Cc2ccccc2CC1C(=O)Nc1ccc(OC)c(OC)c1 (stereo not given)	none
CNC(=O)C1CCC(Cn2c(=O)c3sccc3n(CC(=O)N3CCCC(C)C3)c2=O)CC1 (stereo not given)	none (no result: D2 PAM-1, D2 antag, D2 ag-2)
Brc1ccccc1OCCCCCN1CCCC1	none (no result: D2 PAM-1, D2 ag-2)
Cc1ccc(C(=O)NCC(=O)NC23CC4CC(CC(C4)C2)C3)cc1	D2 ag-1 30
O=C1C2C3C=CC(C4CC34)C2C(=O)N1/N=C/c1cccs1 (stereo not given)	D2 PAM-1 61
Cc1ccc(S(=O)(=O)N(CC(=O)Nc2cccnc2)c2cccc([N+](=O)[O-])c2)cc1	D2 antag 50
COc1cccc(N2CCN(CC(=O)Nc3ccc(-n4cnnn4)cc3)CC2)c1	none
CCCOC(=O)CSc1nnc2ccc3ccccc3n12	none (no result: D2 PAM-1, D2 ag-1, D2 antag, D2 ag-2)
COc1ccc2c(C#N)c3ccccn3c2c1	D2 PAM-1 70
CCc1ccccc1N(C)C(=O)c1cn(-c2cccc(OC)c2)c(=O)c2ccccc12	none (no result: D2 PAM-1, D2 antag, D2 ag-2)
CCOC(=O)c1c(C)[nH]c(C(=O)OCc2ccccc2)c1C	none
CCOc1ccc(NC(=O)CCC(=O)NNS(=O)(=O)c2ccccc2[N+](=O)[O-])cc1	D2 ag-1 105.2
Cc1cc2nc3s/c(=C/c4ccc(-c5ccccc5C(=O)O)o4)c(=O)n3c2cc1C	D2 ag-1 70, D2 antag 34
O=C(C[n+]1ccccc1)N/N=C/c1cc(Br)cc(Br)c1O	D2 antag 32
Cc1cccc(NC(=O)CN2c3ccccc3S(=O)(=O)c3ccccc32)c1C	none (no result: D2 PAM-1, D2 antag, D2 ag-2)
Cc1cc(C)n2nc(C(=O)OCC(=O)Nc3ccc(Cl)cc3)nc2n1	none (no result: D2 ag-1, D2 PAM-2, D2 antag)
COc1ccc(NC(=O)c2c3c(nc4ccccc24)CCC3)cc1S(=O)(=O)N1CCOCC1	D2 ag-1 33.4
O=C(NCCc1ccccc1)C1COc2ccccc2O1 (stereo not given)	none
CCN(CC)CCn1c2ccccc2c2nc3ccccc3nc21	none
COc1ccc(C(=O)/C=C/Nc2ccc([N+](=O)[O-])cc2C)cc1OC	D2 antag 40
Cc1ccc(S(=O)(=O)N2CCC(C(=O)N3CC(C)OC(C)C3)CC2)cc1 (stereo not given)	D2 antag 50
C=CCN=C1S/C(=C\c2ccc(Cl)cc2)C(=O)N1CC=C	D2 antag 80
Brc1cccc(OCCN2CCCCC2)c1	D2 antag 47.5
COCc1cc(=O)n2[nH]c(SC)nc2n1	D2 PAM-2 36
CCOC(=O)N1CCC(NC(=O)CCCN2C(=O)CSc3ncccc32)CC1	D2 antag 31.7
CCC1(c2ccc(Cl)cc2)NC(=O)N(CC(=O)NCc2ccc(F)cc2)C1=O (stereo not given)	none
O=C(Cc1cn2ccsc2n1)OCc1nc2ccccc2s1	none
O=S(=O)(c1ccccc1)N1CCN(c2ccccc2)CC1	none
CCOc1ccc(CCNC(=O)CCN2N=C(c3ccc(OC)cc3)CCC2=O)cc1OCC	none (no result: D2 PAM-1, D2 ag-1, D2 antag, D2 ag-2)
O=C(NC1(C(F)(F)F)NC(=O)N(Cc2cccnc2)C1=O)c1ccc(F)cc1 (stereo not given)	D2 PAM-2 39
COc1ccc(/C=N/NC(=O)c2cc(-c3ccccc3OC)nc3ccccc23)cc1COC(C)=O	none

Source: PubChem BioAssay (National Center for Advancing Translational Sciences (NCATS))
